# Results: PubChem BioAssay (NCI)
# Compounds without any hit were thinned out: in the full panel of roughly 83,000, 20% have a hit.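 Activity criterion: percent growth below 10, measured after cells in 96-well plates were exposed to a single compound concentration for 48 hours.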 Activity calls are given as the source filed them.
# System: HL-60(TB) leukemia
# Experiment: NCI-60 one-dose screen, 48 h (100 = growth as untreated, 0 = no growth, -100 = all killed)
# Settings: 10 µM unless noted
row,Structure (SMILES),growth
1,C#C[C@]1(O)CC[C@H]2[C@@H]3CC=C4c5sc(-c6ccccc6)nc5CC[C@]4(C)[C@H]3CC[C@@]21C,74.2% (inactive)
2,CC/C(=N\N=C(/CC)c1ccc(Br)cc1)c1ccc(Br)cc1,124% (inactive)
3,O=C(Nc1ccc(-n2cc(-c3ccncc3)c(-c3ccc(Cl)c(O)c3)n2)cc1)c1cc(Cl)cc(Cl)c1,8.45% (active)
4,COc1ccc(/C=C/c2c(C(=O)/C=C/c3cccs3)c(C)nc3ccccc23)cc1,69.6% (inactive)
5,Nc1c(Br)cc2c(c1Br)Cc1cc([N+](=O)[O-])ccc1-2,69.6% (inactive)
6,CCOC(=O)c1ccc2c(c1)[n+](=O)c(C(C)=O)c(C(F)(F)F)n2[O-],-65.9% (active)
7,COc1ccc(/C=C(/C(=O)N2CCN(Cc3ccccc3)CC2)c2cc(OC)c(OC)c(OC)c2)cc1O,22.9% (inactive)
8,O=C(CCl)Oc1ccc([N+](=O)[O-])cc1,107% (inactive)
9,CC(C)Nc1cc(-c2c[nH]c(C(=O)N[C@H](CO)c3cccc(Cl)c3)c2)c(Cl)cn1,3.3% (active)
10,O=C(/C=C/c1ccc(Cl)cc1)c1ccc(NC(=O)N2CCN(c3cc4c(cc3F)c(=O)c(C(=O)O)cn4C3CC3)CC2)cc1,94.2% (inactive)
11,O=C(c1ccccc1O)N1CCCC1,91.8% (inactive)
12,C=CCS(C)(=O)=O,104% (inactive)
13,O=C1c2c(c3c4ccccc4n(CCCCCCN4CCOCC4)c3c3[nH]c4ccccc4c23)C(=O)N1O,77.7% (inactive)
14,CC(=O)OC(C(=O)c1ccccc1)c1ccccc1 (stereo not given),114% (inactive)
15,Nn1c(-c2ccc(Cl)cc2)nc2c(-c3ccc(Cl)cc3)nc3ccc(Cl)cc3c2c1=O,43.4% (inactive)
16,C/C(=N\NC(=S)N1CCCC1)c1ccccn1,-13.4% (active)
17,CC1=C[C@@H]2c3c(c(O)c(O)c4oc5cc(O)cc(O)c5c(=O)c34)[C@@H](c3cc(O)c(O)c4oc5cc(O)cc(O)c5c(=O)c34)[C@@H]2C(C)(C)C1,-3.85% (active)
18,CCCCCCCCCCC(C)Br (stereo not given),93.1% (inactive)
19,COc1ccc(/C=C/C(=O)OCC(=O)NNC(=O)c2ccccc2)cc1OC,72.2% (inactive)
20,COc1ccc(CNc2nccnn2)cc1,69.9% (inactive)

row,Structure (SMILES),growth
1,COC1=CC(c2ccc[nH]2)=N/C1=C\c1[nH]c(C)c(C(=O)CCCCC(=O)Nc2ccccc2)c1C,74.9% (inactive)
2,CNc1ccc(CSc2ccc(C)cc2)cc1,11.8% (inactive)
3,COc1cc2ncn3c(=O)c4c5c(sc4nc3c2cc1OC)CCCC5,106% (inactive)
4,Nc1nc(Nc2ccccc2SSc2ccccc2Nc2nc(N)nc(-c3ccc(C(F)(F)F)cc3)n2)nc(-c2ccc(C(F)(F)F)cc2)n1,-17% (active)
5,O=C(/C=C1\C(=O)N(Cc2ccc([N+](=O)[O-])cc2)c2ccccc21)c1ccc(OCCN2CCCCC2)cc1,-50.6% (active)
6,CCCNC(=O)c1cn2ncnc(Nc3cc(C(=O)NC4CC4)ccc3C)c2c1C,129% (inactive)
7,O=S(=O)(O)c1ccc(O)c2ccccc12,86% (inactive)
8,O=C1Nc2c(ccc(Cl)c2Cl)/C1=C\c1ccc(C(F)(F)F)cc1,51.8% (inactive)
9,CC(C)(C)n1cc(-c2ccnc(NCCCNS(=O)(=O)c3ccc(Br)cc3)c2)c(-c2cccc(O)c2)n1,3.72% (active)
10,CC(C)(C)CC(C)(C)N(CSc1ccc(Cl)cc1)CSc1ccc(Cl)cc1,-35.3% (active)
11,COc1ccc(-c2nc(/C=C3\C(=O)N(C)c4ccccc43)c3ccccn23)cc1,41.1% (inactive)
12,COc1cc(NC(=O)CCSc2nc3ccccc3c(=O)n2Cc2ccccc2)cc(OC)c1OC,104% (inactive)
13,COc1cc(C)cc2oc3oc(=O)c(C(=O)c4cc5cc(Br)ccc5o4)cc3c(=O)c12,103% (inactive)
14,CCOC(=O)c1cn2ncnc(Oc3ccc(NC(=O)NCCN4CCN(C)CC4)c(Cl)c3)c2c1C,96.9% (inactive)
15,N=C(N)c1ccc(-c2ccc(-c3cc(Cl)cc(Cl)c3)s2)nc1,-7.02% (active)
16,O=C(N/N=C/c1ccccc1Cl)c1cccc2ccccc12,127% (inactive)
17,CCCCCCCC(=O)SCC/C=C/[C@@H]1CC(=O)NCc2nc(cs2)C2=N[C@@](C)(CS2)C(=O)N[C@@H](C(C)C)C(=O)N1,8.7% (active)
18,O=C1c2c(c3c4cccnc4[nH]c3c3ccc4ccccc4c23)C(=O)N1O,5.07% (active)
19,CC1CCC(n2cnc3c(Cl)ncnc32)O1 (stereo not given),112% (inactive)
20,COC1C(O)CC(OC2CC(OC3CC(O[C@@H]4C(=O)c5c(cc6cc(OC7CC(OC8CC(O)C(O)C(C)O8)C(O)C(C)O7)c(C)c(O)c6c5O)CC4[C@H](OC)[C@@H](O)C(C)=O)OC(C)C3O)OC(C)C2O)OC1C (stereo not given in full),14.3% (inactive)
